Measurements as given in PubChem BioAssay.
Values without a mark were called inactive. Activity calls are given as the source filed them. The rule behind the calls is not given here.

Columns and labels:
[1] = test system: Botulinum neurotoxin type F light chain protease (Clostridium botulinum); assay: Clostridium botulinum type F light chain protease inhibitors, microsphere substrate cleavage, validation (AID 588459); details: multiplex microsphere protease substrate cleavage assay, flow cytometry; at 10 µM; hits give high values
[2] = molecular target: Botulinum neurotoxin type A (Clostridium botulinum) (UniProt P0DPI0); assay: BoNT/A light chain protease inhibitors, biochemical, multiplex microsphere flow cytometry, validation set (AID 588460); details: at 10 µM, hits give high values
[3] = molecular target: Lethal factor (Bacillus anthracis) (UniProt P15917); assay: Bacillus anthracis lethal factor inhibition, microsphere flow cytometry protease assay, validation at 10 µM (AID 588461); details: multiplex microsphere protease cleavage assay, hits give high values

In the case of OC(COCc1ccccc1)CN1CCN(Cc2ccc3c(c2)OCO3)CC1 (stereo not given), the inhibition [1] is reported as 0.6%, the inhibition [2] is reported as 0.3% and the inhibition [3] is reported as 2.8%.
In the case of Cc1ccc2c(c1C)NC(C(=O)O)C1CC=CC21 (stereo not given), the inhibition [1] is reported as -5.3%, the inhibition [2] is reported as -1.9% and the inhibition [3] is reported as -13.2%.
CCOc1ccccc1Oc1coc2cc(OCC(=O)O)ccc2c1=O showed an inhibition [1] of 0%, an inhibition [2] of 1.4% and an inhibition [3] of 0.2%.
Compound COc1c2ccoc2nc2c(OC)cccc12 has an inhibition [1] of -3.7%, an inhibition [2] of 0.1% and an inhibition [3] of 3%.
C=C(C)[C@@H]1CC=C(CN2CCC(N3CCC(C(=O)N4CCCC4)CC3)CC2)CC1 gave an inhibition [1] of 7.8%, an inhibition [2] of 0.8% and an inhibition [3] of -0.3%.
Work on COc1ccc(O)c(N)c1 yielded an inhibition [1] of -8.6%, an inhibition [2] of -3.6% and an inhibition [3] of -19.6%.
Compound CC1(C)Cc2ccccc2C(C(Cc2ccccc2)C(N)=O)=N1 (stereo not given) has an inhibition [1] of 0.5%, an inhibition [2] of 1.1% and an inhibition [3] of -3.2%.
In the case of Cc1c(O)c(=O)ccn1C, the inhibition [1] is reported as 3.3%, the inhibition [2] is reported as -1% and the inhibition [3] is reported as 0.9%.
Work on C[C@]12CC[C@@H]3c4cc(O)c(O)cc4CC[C@H]3[C@@H]1CC[C@@H]2O yielded an inhibition [1] of -1%, an inhibition [2] of 1% and an inhibition [3] of -0.8%.
Compound CC(=O)N[C@@H](CS)C(=O)O has an inhibition [1] of 5.5%, an inhibition [2] of -0.8% and an inhibition [3] of 2.4%.
CC(=O)Nc1cc(O)cc(O)c1 showed an inhibition [1] of 6.1%, an inhibition [2] of 0.1% and an inhibition [3] of -1.2%.
In the case of S=C(c1ccc2c(c1)OCO2)N1CCCCC1, the inhibition [1] is reported as 1.1%, the inhibition [2] is reported as -1.6% and the inhibition [3] is reported as -0.2%.
COc1ccccc1C(=O)N=C1NC(=O)CC2C(=O)NCCN12 (stereo not given) was tested, and the inhibition [1] was -2.8%, the inhibition [2] was -1.5% and the inhibition [3] was -5.2%.
Work on CCOC(=O)C1=C2c3ccc4ccccc4c3CC(C)(C)N2C(=O)C1=O yielded an inhibition [1] of 2.7%, an inhibition [2] of 1.7% and an inhibition [3] of -4.6%.
COc1cc2nc(-c3ccccc3)nc(N3CCCC3)c2cc1OC showed an inhibition [1] of -1.8%, an inhibition [2] of -1.5% and an inhibition [3] of -4.3%.
For CC(C)CCC1(CCNC(C)c2cccs2)CCOC(C)(C)C1 (stereo not given), the inhibition [1] was -3.5%, the inhibition [2] was -0.9% and the inhibition [3] was -5.3%.
COc1ccc(CN(CCC(c2ccc(F)cc2)C2CCOC(C)(C)C2)C(=O)c2ccco2)cc1 (stereo not given) was tested, and the inhibition [1] was -2.6%, the inhibition [2] was -0.3% and the inhibition [3] was 1.6%.
With C#CCOc1ccc2c(C)cc(=O)oc2c1 the inhibition [1] was -2.9%, the inhibition [2] was -2.2% and the inhibition [3] was 4.6%.
With CCOC(=O)C1=C(N)Oc2c(oc(CO)cc2=O)C1c1ccc(F)c(F)c1 (stereo not given) the inhibition [1] was 2.1%, the inhibition [2] was 0.3% and the inhibition [3] was -2.3%.
With c1ccc2c(c1)CCCC2C1=NCCN1 (stereo not given) the inhibition [1] was 0.7%, the inhibition [2] was 0.9% and the inhibition [3] was 0.6%.
CC(C)COCC1CC2(CC(C)(c3csc(N)n3)OC2=O)C(=O)O1 (stereo not given) was tested, and the inhibition [1] was -3.2%, the inhibition [2] was -1.9% and the inhibition [3] was 9.1%.
Cn1c(=O)[nH]c(=O)c2c1nc(NCc1ccco1)n2CCCc1ccccc1 gave an inhibition [1] of -0.8%, an inhibition [2] of -0.7% and an inhibition [3] of 0.5%.
CC1(C)C(C=C(Cl)Cl)C1C(=O)N1CCN(Cc2ccccc2)CC1 (stereo not given) gave an inhibition [1] of -0.6%, an inhibition [2] of 0.8% and an inhibition [3] of -5.5%.
CCN1CCN(C(=S)c2ccc(OC)cc2)CC1 showed an inhibition [1] of 2.2%, an inhibition [2] of -0.9% and an inhibition [3] of 11.9%.
For CCOCC(=O)Nc1ccccc1C(=O)N1CCOCC1, the inhibition [1] was 32.5% (active), the inhibition [2] was 14.3% and the inhibition [3] was 6.3%.
CCOC(=O)NN1C(=O)c2ccccc2NC1c1ccc(OC)c(OC)c1 (stereo not given) gave an inhibition [1] of 1.5%, an inhibition [2] of -0.6% and an inhibition [3] of -2%.
With O=c1cnn([C@@H]2O[C@H](CO)[C@@H](O)[C@H]2O)c(=O)[nH]1 the inhibition [1] was -0.1%, the inhibition [2] was 1.8% and the inhibition [3] was 5.4%.
C[C@]12CCC(=O)C=C1CC[C@@H]1[C@@H]2[C@@H](O)C[C@@]2(C)[C@H]1CC[C@]2(O)C(=O)COC(=O)CCC(=O)O showed an inhibition [1] of 1.7%, an inhibition [2] of -2.4% and an inhibition [3] of -8%.
In the case of O=C1OC(c2ccc(O)cc2)(c2ccc(O)cc2)c2ccccc21, the inhibition [1] is reported as -0.3%, the inhibition [2] is reported as -0.8% and the inhibition [3] is reported as -3.6%.
Compound Cc1ncc([N+](=O)[O-])n1CC(C)O (stereo not given) has an inhibition [1] of -0.2%, an inhibition [2] of 1.1% and an inhibition [3] of 0.3%.
